The results in this text go back to PubChem BioAssay (NCATS).

Where “and” joins values, the source holds several entries; their conditions need not be identical. Equal entries are not always repeated. Inconclusive results are not listed. The source holds several records for some structures; these can differ, active in one and inactive in another. Calls of active or inactive are those of the source. Unless noted, calls come from the whole dose curve; as a rule, active = well fitted curve in the direction sought with a large enough effect; inconclusive = small, poorly fitted or top-dose-only effect, or another doubt; inactive = no such curve, though single readings can be large; an effect the other way counts as inactive or inconclusive.

Experiment [1] addresses Calcium and integrin-binding protein 1 (Homo sapiens) (UniProt Q99828). Nature of the experiment: Primary qHTS for Identification of Calcium Integrin Binding Protein 1 (CIB1) Competitor (AID 1508620).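 Note: GST tagged CIB1 binding a fluorescein labelled alphaIIb integrin peptide tracer; top concentration of the series differs between compounds; % is set by controls: 0 for no effect and ±100 for the full control effect.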 The note with it: CIB1-GST / FITC-alphaIIb peptide fluorescence polarization; series mostly up to 57.7 µM. The essentials:
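Fluorescence polarization competition: GST-tagged CIB1 (1 uM final) preincubated with compound 15 min at room temperature, then FITC-labelled alphaIIb peptide (100 nM final) added. After 15 min at room temperature, polarization read at Ex 480/Em 540.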
In general terms: qHTS replaces the single test concentration by a dilution series.

The nature of experiment [2]: A High-Content qHTS Against Drug Library for the Identification of Small Molecules that Inhibit DYT1 Early Onset Primary Dystonia-Associated Cell Pathology (AID 1645839; calls by dose curve). Conditions: HEK293 Flp-In EGFP-delE TorsinA, punctate imaging, 48 h; series mostly up to 46.1 µM. The method in brief: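 Flp-In T-REx 293 cells with tetracycline-inducible EGFP-delE hTOR1A (WT EGFP-hTOR1A as reference), 800 cells/well; compound added with tetracycline, 48 h at 37 C. Fixed, permeabilized cells imaged; %pathology (punctate TorsinA) primary, cell count counterscreen.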

A short description of experiment [3]: Primary qHTS for inhibitors of nuclear receptor binding SET domain protein 2 (NSD2) in an isogenic RCH-ACV NSD2 p.E1099K mutant (9B) (AID 1645876). Note: nearly all actives have a fitted effect of over 70% in size. Note: potency is the fitted concentration of half-maximal effect. The note with it: RCH-ACV NSD2 E1099K (9B) viability, CellTiter-Glo, 72 h; series mostly up to 44.9 µM.
Experiment [4] can be described thus: Primary qHTS for inhibitors of nuclear receptor binding SET domain protein 2 (NSD2) in an RCH-ACV wild type WT cells (2C) (AID 1645877). Note: nearly all actives have a fitted effect of over 70% in size. Note: potency is the fitted concentration of half-maximal effect. The note with it: RCH-ACV (leukaemia line) NSD2 WT (2C) viability, CellTiter-Glo, 72 h; series mostly up to 44.9 µM.
Experiment [5] concerns the target Cytochrome P450 2C9 (Homo sapiens) (UniProt P11712). Nature of the experiment: Cytochrome P450 family 2 subfamily C member 9 (CYP2C9) small molecule antagonists: luciferase biochemical (cell-free) qHTS assay (AID 1645842; active = well fitted curve in the direction sought with a large enough effect in the repeat runs; an effect the other way counts as inactive or inconclusive; note: nearly all actives have a fitted effect of over 55% in size; note: potency is the fitted concentration of half-maximal effect; for activity change, negative = inhibition: % is set by controls: 0 for no effect and ±100 for the full control effect). Conditions: P450-Glo CYP2C9 enzyme assay, luciferin luminescence; series mostly up to 57.4 µM. The method in brief: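 Luminescence, after 20 min with luciferin detection reagent, reflected CYP2C9 turnover during a 1 h NADPH-driven reaction at 37C. Enzyme-substrate mix contained 0.4% bovine serum albumin and was preincubated with compound 10 min at room temperature.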

The next experiment deals with Papain (Carica papaya) (UniProt P00784). Nature of the experiment: Primary qHTS assay for inhibitors of the protease papain (AID 1645873).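 Note: papain turnover of Z-FR-AMC read as the AMC fluorescence gain over 10 min.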 Note: potency is the fitted concentration of half-maximal effect. The note with it: papain Z-FR-AMC cleavage, AMC fluorescence; series mostly up to 49.8 µM.
Experiment [6] deals with Cytochrome P450 2D6 (Homo sapiens) (UniProt P10635). Nature of the experiment: Cytochrome P450 family 2 subfamily D member 6 (CYP2D6) small molecule antagonists: luciferase biochemical (cell-free) qHTS assay (AID 1645840; active = well fitted curve in the direction sought with a large enough effect in the repeat runs; an effect the other way counts as inactive or inconclusive; note: nearly all actives have a fitted effect of over 55% in size; note: potency is the fitted concentration of half-maximal effect; for activity change, negative = inhibition: % is set by controls: 0 for no effect and ±100 for the full control effect). Conditions: P450-Glo CYP2D6 enzyme, luciferin luminescence, 1 h; series mostly up to 57.4 µM. The method in brief: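 P450-Glo luminescent screen: recombinant CYP2D6 enzyme–proluciferin substrate mix preincubated with compound 10 min at room temperature, then NADPH regeneration added for 1 h at room temperature. Detection reagent added for 20 min; luciferin light read as relative luminescence units.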

Experiment [7] in a line: Primary qHTS for small molecule stabilizers of the endoplasmic reticulum resident proteome: Secreted ER Calcium Modulated Protein (SERCaMP) assay (AID 1508630). Note: % is set by controls: 0 for no effect and ±100 for the full control effect. The note with it: SH-SY5Y GLuc-SERCaMP (Gaussia luciferase released on ER calcium loss) secretion, thapsigargin, luminescence; series mostly up to 38.4 µM. The method in brief:
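GLuc-SERCaMP-expressing SH-SY5Y cells, pretreated 16 h with compound, are challenged with thapsigargin to empty ER calcium stores; after 4 h, coelenterazine is added directly to the medium and luminescence is imaged.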

Experiment [8] addresses Rap guanine nucleotide exchange factor 3 (Homo sapiens) (UniProt O95398). Nature of the experiment: Confirmatory qHTS for antagonist of cAMP-regulated guanine nucleotide exchange factor 3 (EPAC1) (AID 1645880).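 Note: plate controls were DMSO only for no effect and full effect of the ATA control for full effect; nearly all actives have a fitted effect of over 55% in size.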 The note with it: EPAC1 Rap1B-BODIPY-GDP exchange, fluorescence; series mostly up to 115 µM. The method in brief:
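Nucleotide exchange uses 100 nM EPAC1, 250 nM RAP1B-BODIPY-GDP and 50 uM GDP, with compounds in a concentration-titration series. After 5 min at room temperature, fluorescence (480 nm ex/540 nm em) is read every 5 min for 30 min. Data are normalized to control ATA and DMSO.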

For experiment [9] the target is unchanged. Nature of the experiment: Confirmatory qHTS for agonist of cAMP-regulated guanine nucleotide exchange factor 3 (EPAC1) (AID 1645881).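 Note: EPAC1 catalysed release of BODIPY-GDP from Rap1B seen as fluorescence loss; nearly all actives have a fitted effect of over 75% in size.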 The note with it: EPAC1 Rap1B BODIPY-GDP exchange fluorescence, 100% = cAMP control response; series mostly up to 154 µM.
Experiment [10] deals with Rap guanine nucleotide exchange factor 4 (Homo sapiens) (UniProt Q8WZA2). Nature of the experiment: Confirmatory qHTS for agonist of cAMP-regulated guanine nucleotide exchange factor 4 (EPAC2) (AID 1645884).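 Note: nucleotide exchange releases bodipy-GDP from Rap1 and this lowers its fluorescence; % is set by controls: 0 for no effect and ±100 for the full control effect; nearly all actives have a fitted effect of over 65% in size.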 Conditions: EPAC2 GEF activity, Rap1B-BODIPY-GDP fluorescence, percent relative to cAMP agonist control; series mostly up to 154 µM.
For experiment [11] the target is unchanged. Nature of the experiment: Confirmatory qHTS for antagonist of cAMP-regulated guanine nucleotide exchange factor 4 (EPAC2) (AID 1645885). Note: % is set by controls: 0 for no effect and ±100 for the full control effect; nearly all actives have a fitted effect of over 25% in size. The note with it: EPAC2 Rap1B-BODIPY-GDP exchange fluorescence, biochemical; series mostly up to 114 µM.
The target in experiment [12] is Catechol O-methyltransferase (Homo sapiens) (UniProt P21964). Nature of the experiment: Confirmatory Screen for Target Class Profiling of Small Molecule Inhibitors of Methyltransferases (AID 1745852). Conditions: MTase-Glo luminescence, SAH detection, recombinant enzyme; measured here: COMT max response; stronger effect = lower value.
Experiment [13] addresses Guanidinoacetate N-methyltransferase (Homo sapiens) (UniProt Q14353). Described as above. The note with it: MTase-Glo luminescence, SAH detection, recombinant enzyme; activity change, negative = inhibition: at 57.3 µM (top of the series).
The target in experiment [14] is Cytochrome P450 3A4 (Homo sapiens) (UniProt P08684). Nature of the experiment: Cytochrome P450 family 3 subfamily A member 4 (CYP3A4) small molecule antagonists: luciferase qHTS assay (AID 1645841; active = well fitted curve in the direction sought with a large enough effect in the repeat runs; an effect the other way counts as inactive or inconclusive; note: nearly all actives have a fitted effect of over 45% in size). Conditions: P450-Glo CYP3A4 enzyme assay, luciferin luminescence; series mostly up to 57.4 µM. The essentials:
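P450-Glo CYP3A4 enzyme with proluciferin substrate preincubated 10 min with compound at room temperature, then NADPH regeneration 1 h. Luciferin detection reagent added for 20 min; luminescence recorded. Ketoconazole positive control.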

Sequence of Rap guanine nucleotide exchange factor 3 (Homo sapiens) (O95398 whole entry, looked up): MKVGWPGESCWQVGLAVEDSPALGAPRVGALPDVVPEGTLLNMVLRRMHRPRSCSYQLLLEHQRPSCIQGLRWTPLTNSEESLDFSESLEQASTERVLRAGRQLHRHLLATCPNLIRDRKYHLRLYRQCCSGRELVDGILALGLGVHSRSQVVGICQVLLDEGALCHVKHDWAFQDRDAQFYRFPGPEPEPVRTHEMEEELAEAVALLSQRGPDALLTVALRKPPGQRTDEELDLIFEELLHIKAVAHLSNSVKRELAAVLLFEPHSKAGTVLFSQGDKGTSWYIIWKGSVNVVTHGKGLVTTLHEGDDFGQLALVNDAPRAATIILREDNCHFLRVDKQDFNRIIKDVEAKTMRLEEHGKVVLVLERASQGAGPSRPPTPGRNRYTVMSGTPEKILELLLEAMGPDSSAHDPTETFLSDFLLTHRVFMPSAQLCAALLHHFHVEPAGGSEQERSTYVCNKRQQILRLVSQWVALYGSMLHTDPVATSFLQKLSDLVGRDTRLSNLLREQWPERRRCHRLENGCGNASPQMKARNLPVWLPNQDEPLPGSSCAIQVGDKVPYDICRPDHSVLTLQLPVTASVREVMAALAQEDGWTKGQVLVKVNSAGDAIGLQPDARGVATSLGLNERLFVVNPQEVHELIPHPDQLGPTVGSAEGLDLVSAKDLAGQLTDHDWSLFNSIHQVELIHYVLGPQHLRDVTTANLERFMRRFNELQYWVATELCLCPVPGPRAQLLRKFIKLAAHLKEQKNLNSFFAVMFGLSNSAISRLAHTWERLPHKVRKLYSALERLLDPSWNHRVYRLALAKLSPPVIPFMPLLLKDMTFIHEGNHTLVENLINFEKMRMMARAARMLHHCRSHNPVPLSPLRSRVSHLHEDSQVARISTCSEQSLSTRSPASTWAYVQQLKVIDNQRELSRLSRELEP
Sequence of Cytochrome P450 2D6 (Homo sapiens) (P10635 whole entry, looked up): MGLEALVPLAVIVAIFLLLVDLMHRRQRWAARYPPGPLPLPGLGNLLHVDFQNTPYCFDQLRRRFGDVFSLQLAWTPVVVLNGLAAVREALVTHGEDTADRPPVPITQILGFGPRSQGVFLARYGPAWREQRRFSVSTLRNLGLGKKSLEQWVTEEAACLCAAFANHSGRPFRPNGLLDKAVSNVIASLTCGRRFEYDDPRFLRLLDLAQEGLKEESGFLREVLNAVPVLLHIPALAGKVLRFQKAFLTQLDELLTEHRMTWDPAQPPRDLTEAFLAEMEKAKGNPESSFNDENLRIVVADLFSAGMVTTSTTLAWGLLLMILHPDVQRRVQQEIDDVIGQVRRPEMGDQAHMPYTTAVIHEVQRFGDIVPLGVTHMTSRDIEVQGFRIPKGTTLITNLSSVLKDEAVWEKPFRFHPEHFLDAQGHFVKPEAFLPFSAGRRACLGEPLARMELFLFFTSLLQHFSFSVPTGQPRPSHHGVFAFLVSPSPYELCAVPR
Sequence of Cytochrome P450 2C9 (Homo sapiens) (P11712 whole entry, looked up): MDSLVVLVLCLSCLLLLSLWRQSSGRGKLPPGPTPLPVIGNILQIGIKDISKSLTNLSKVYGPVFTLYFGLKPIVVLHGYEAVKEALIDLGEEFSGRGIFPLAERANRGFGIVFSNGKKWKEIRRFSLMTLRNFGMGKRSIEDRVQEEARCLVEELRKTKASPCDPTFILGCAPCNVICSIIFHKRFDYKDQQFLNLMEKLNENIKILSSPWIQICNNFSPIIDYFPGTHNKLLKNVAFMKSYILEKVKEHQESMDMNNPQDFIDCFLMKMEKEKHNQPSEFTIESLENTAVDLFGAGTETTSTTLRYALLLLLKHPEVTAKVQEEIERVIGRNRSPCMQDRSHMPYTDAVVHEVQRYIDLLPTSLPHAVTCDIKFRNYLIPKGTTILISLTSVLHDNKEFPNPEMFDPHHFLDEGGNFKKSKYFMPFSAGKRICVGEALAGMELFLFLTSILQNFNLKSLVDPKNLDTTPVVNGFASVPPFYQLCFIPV
Sequence of Calcium and integrin-binding protein 1 (Homo sapiens) (Q99828 whole entry, looked up): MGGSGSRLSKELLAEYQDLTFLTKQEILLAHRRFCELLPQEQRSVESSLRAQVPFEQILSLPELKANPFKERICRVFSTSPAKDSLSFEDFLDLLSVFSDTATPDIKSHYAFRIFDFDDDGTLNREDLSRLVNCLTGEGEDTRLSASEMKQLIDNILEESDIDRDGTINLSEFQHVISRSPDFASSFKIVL
Sequence of Rap guanine nucleotide exchange factor 4 (Homo sapiens) (Q8WZA2 whole entry, looked up): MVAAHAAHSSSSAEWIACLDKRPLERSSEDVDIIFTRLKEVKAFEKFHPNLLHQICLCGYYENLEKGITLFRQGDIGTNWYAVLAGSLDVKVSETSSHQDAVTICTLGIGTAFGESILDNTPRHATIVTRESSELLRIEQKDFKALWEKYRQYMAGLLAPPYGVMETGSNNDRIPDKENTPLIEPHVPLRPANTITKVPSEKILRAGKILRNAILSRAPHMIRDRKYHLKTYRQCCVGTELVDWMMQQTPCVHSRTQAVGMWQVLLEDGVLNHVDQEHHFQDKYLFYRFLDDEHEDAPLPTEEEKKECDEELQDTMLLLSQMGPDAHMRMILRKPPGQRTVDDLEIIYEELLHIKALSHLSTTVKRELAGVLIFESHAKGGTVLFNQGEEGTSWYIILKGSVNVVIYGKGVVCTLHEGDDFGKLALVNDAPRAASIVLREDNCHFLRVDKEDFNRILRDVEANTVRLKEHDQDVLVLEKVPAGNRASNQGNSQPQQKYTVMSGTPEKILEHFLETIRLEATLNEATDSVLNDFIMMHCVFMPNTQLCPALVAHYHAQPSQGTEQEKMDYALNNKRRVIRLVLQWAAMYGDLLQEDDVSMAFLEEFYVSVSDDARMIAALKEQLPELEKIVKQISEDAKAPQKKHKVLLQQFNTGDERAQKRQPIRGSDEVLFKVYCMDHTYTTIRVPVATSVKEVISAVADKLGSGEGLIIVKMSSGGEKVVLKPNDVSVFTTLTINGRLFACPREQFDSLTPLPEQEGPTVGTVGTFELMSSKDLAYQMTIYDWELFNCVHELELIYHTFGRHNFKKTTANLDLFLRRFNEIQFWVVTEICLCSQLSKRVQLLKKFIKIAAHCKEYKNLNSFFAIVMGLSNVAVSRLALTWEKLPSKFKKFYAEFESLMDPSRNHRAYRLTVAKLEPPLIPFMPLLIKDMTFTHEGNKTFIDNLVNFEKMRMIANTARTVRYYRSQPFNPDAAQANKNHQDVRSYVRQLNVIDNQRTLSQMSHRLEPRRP
Sequence of Papain (Carica papaya) (P00784 whole entry, looked up): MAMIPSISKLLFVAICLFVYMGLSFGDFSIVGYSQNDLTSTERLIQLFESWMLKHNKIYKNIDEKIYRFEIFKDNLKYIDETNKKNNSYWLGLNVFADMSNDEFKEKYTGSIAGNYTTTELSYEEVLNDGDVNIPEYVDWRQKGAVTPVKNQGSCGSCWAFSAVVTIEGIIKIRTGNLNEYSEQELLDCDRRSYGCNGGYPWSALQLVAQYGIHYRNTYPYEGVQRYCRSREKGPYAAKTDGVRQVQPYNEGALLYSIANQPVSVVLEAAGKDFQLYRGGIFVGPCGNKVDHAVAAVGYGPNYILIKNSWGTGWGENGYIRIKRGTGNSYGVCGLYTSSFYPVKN
Sequence of Cytochrome P450 3A4 (Homo sapiens) (P08684 whole entry, looked up): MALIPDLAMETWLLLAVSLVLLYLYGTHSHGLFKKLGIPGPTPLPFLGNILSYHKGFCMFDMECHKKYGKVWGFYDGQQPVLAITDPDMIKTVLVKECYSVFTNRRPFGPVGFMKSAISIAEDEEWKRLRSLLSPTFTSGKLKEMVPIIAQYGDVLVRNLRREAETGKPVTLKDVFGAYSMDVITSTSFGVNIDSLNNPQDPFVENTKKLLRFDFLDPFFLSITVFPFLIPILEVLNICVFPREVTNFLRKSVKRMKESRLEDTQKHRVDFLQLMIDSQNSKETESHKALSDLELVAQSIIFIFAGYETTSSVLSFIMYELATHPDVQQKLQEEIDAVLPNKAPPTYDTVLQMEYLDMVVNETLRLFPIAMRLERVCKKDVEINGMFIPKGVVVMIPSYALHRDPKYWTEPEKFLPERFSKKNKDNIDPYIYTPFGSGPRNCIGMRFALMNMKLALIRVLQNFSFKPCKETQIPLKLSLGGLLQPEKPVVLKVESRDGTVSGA
Sequence of Catechol O-methyltransferase (Homo sapiens) (P21964 whole entry, looked up): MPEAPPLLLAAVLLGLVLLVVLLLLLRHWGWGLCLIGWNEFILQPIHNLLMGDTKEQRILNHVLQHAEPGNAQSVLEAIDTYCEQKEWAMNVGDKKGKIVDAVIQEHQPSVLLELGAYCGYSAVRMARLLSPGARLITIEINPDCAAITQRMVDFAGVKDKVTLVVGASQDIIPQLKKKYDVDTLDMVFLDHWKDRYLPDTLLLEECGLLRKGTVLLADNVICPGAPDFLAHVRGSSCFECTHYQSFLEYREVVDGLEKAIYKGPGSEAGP

With `CC(C)OC(=O)C(C(=O)OC(C)C)=C1SC=CS1`, the outcome in [1] was “inactive”. Further, the Potency result in experiment [2], in experiment [3] and in experiment [4] was “inactive” each time.

Consider `Cc1ccnc2c1NC(=O)c1cccnc1N2C1CC1`, for which the outcome in experiment [1] was “inactive”. For the same compound, the Potency entry in [2] and in [5] was “inactive” in each case.

With `CN(CCOc1ccc(CC2SC(=O)NC2=O)cc1)c1ccccn1` (centres undefined), the outcome in experiment [1] was “inactive”. Further, the Potency entry in [2], in [5], in [3] and in [4] was “inactive” in each case.

Take `O=C(O)CSCC(=O)NC1CCSC1=O` (centres undefined): the outcome in experiment [1] was “inactive”. The Potency entry in [2], in experiment [5], in experiment [3] and in [4] was “inactive” throughout.

Consider `Nc1nc(N)c2nc(CNc3ccc(C(=O)NC(CCC(=O)O)C(=O)O)cc3)cnc2n1` (centres undefined), for which, in experiment [1], the outcome is “inactive”. Besides, the Potency with Papain (Carica papaya) is 3.55 µM (active).

Take `CC1(C)[C@H](C(=O)O)N2C(=O)C[C@H]2S1(=O)=O`: the outcome in [1] is “inactive”. Also, the Potency result in [2], in experiment [5], in [3] and in experiment [4] was “inactive” in each case.

`CCc1c2c(nc3ccc(OC(=O)N4CCC(N5CCCCC5)CC4)cc13)-c1cc3c(c(=O)n1C2)COC(=O)[C@]3(O)CC`: the Potency entry in experiment [6] and in experiment [5] was “inactive” throughout. Also, the Potency in experiment [3] is 750 nM (active) and 235 nM (active); in experiment [4], 596 nM (active) and 118 nM (active).

Consider `CN1CCN(c2c(F)cc3c(=O)c(C(=O)O)cn(CCF)c3c2F)CC1`, for which the Potency result in experiment [7], in experiment [2], in experiment [6], in [5] and in [3] was “inactive” throughout.

`Nc1ccc(S(=O)(=O)Nc2ccccn2)cc1`: the Potency entry in [7], in experiment [2], in experiment [6], in [5], in experiment [3] and in [4] was “inactive” throughout.

Turning to `OC(Cn1cncn1)(Cn1cncn1)c1ccc(F)cc1F`, the outcome in experiment [1] is “inactive”. Further, the Potency entry in [2], in experiment [3] and in experiment [4] was “inactive” in each case.

`Cc1cc(NS(=O)(=O)c2ccc(N)cc2)no1`: in experiment [2], the Potency entry was “inactive”.

For `CCC(=O)O[C@]1(C(=O)SCF)[C@H](C)C[C@H]2[C@@H]3C[C@H](F)C4=CC(=O)C=C[C@]4(C)[C@@]3(F)[C@@H](O)C[C@@]21C`, the outcome in experiment [1] is “inactive”. Besides, the Potency result in experiment [2], in experiment [6] and in [4] was “inactive” throughout.

On to `Cc1onc(-c2ccccc2Cl)c1C(=O)N[C@@H]1C(=O)N2[C@@H]1SC(C)(C)[C@@H]2C(=O)O`, for which the outcome in [1] is “inactive”. For the same compound, the Potency entry in [2], in experiment [3] and in experiment [4] was “inactive” each time.

Regarding `CCCCCCNC(=O)n1cc(F)c(=O)[nH]c1=O`, the outcome in experiment [1] was “inactive”. For the same compound, the Potency result in [2] is “inactive”. Also, the Potency is 15.5 µM (active) in [6]; 8.41 µM (active) and 10.5 µM (active) in experiment [3]; 7.5 µM (active) and 8.33 µM (active) in experiment [4].

`CN(C)CCc1c[nH]c2ccc(C[C@H]3COC(=O)N3)cc12`: the outcome in experiment [1], in [8], in [9], in [10] and in experiment [11] was “inactive” each time. Also, the Potency entry in [2], in [5], in [3] and in experiment [4] was “inactive” each time.

In the case of `C[C@@H]1C[C@H]2[C@@H]3CCC4=CC(=O)C=C[C@]4(C)[C@@]3(Cl)[C@@H](O)C[C@]2(C)[C@@]1(OC(=O)c1ccco1)C(=O)CCl`, in [1], the outcome was “inactive”. For the same compound, the Potency in [6] was 2.45 µM (active); in [5], 4.36 µM (active); in [3], 23.7 µM (active); in experiment [4], “inactive and 1.2 nM (active)”.

Consider `CCn1cc(C(=O)O)c(=O)c2cc(F)c(N3CCN(C)CC3)cc21`, for which the Potency entry in [7], in experiment [2], in experiment [3] and in experiment [4] was “inactive” each time.

Turning to `C[C@]12C=CC(=O)C=C1CC[C@@H]1[C@@H]2C(=O)C[C@@]2(C)[C@H]1CC[C@]2(O)C(=O)CO`, the outcome in experiment [1] was “inactive”. The Potency entry in [2], in [3] and in experiment [4] was “inactive” throughout.

Turning to `CCN(CC)CC#CCOC(=O)C(O)(c1ccccc1)C1CCCCC1` (centres undefined), the Potency result (in experiment [7]; in the experiment with Papain (Carica papaya)) was “inactive” throughout. For the same compound, the values for the Potency in [6] and in experiment [5] were 3.01 µM (active) and 7.56 µM (active), respectively.

With `C1CCC(C(CC2CCCCN2)C2CCCCC2)CC1` (centres undefined), in [1], the outcome was “inactive”. The Potency is 0.138 µM (active) in [6], 7.42 µM (active) in experiment [3] and 8.33 µM (active) in experiment [4].

With `CNNCc1ccc(C(=O)NC(C)C)cc1`, the Potency result in experiment [2], in experiment [6], in [5], in experiment [3] and in [4] was “inactive” each time.

For `O=C(O)c1cc(=O)[nH]c(=O)[nH]1`, the outcome in experiment [1] is “inactive”. In addition, the Potency entry in [2], in experiment [6], in [5], in [3] and in experiment [4] was “inactive” throughout.

Turning to `NC1(c2ccc(-c3nc4ccn5c(=O)[nH]nc5c4cc3-c3ccccc3)cc2)CCC1`, in experiment [1], the outcome is “inactive”. Also, the Potency result in experiment [5] is “inactive”. For the same compound, the Potency in [3] was 21.1 nM (active) and 64.9 nM (active) and 166 nM (active); in experiment [4], 21.1 nM (active) and 81.7 nM (active) and 332 nM (active). Moreover, in experiment [12], the activity was -9.12%. In addition, in [13], the activity change, negative = inhibition was -8.7%.

In the case of `O=NN(CCCl)C(=O)NC1CCCCC1`, the outcome in experiment [1] and in experiment [14] was “inactive” in each case. Further, the Potency result in experiment [2], in [5], in experiment [3] and in [4] was “inactive” each time.

Turning to `CS(=O)(=O)c1ccc([C@@H](O)[C@@H](CO)NC(=O)C(Cl)Cl)cc1`, in experiment [1], the outcome is “inactive”. Besides, the Potency result in experiment [2], in experiment [5] and in experiment [3] was “inactive” each time.

As for `Cc1cccc(N(C)C(=S)Oc2ccc3ccccc3c2)c1`, the outcome in [1], in experiment [8], in experiment [9], in experiment [10] and in experiment [11] was “inactive” each time. The Potency result in [2] and in experiment [3] was “inactive” in each case. Further, the Potency in experiment [5] was 11 µM (active); in [4], “inactive and 14.8 µM (active)”.

For `Clc1ccccc1CN1CCc2sccc2C1`, the Potency result in [2] was “inactive”.
